According to PubChem BioAssay (NCATS):
“And” between values parts separate entries of the source, which are not always exact repeats. Identical values can stand only once. Inconclusive results are not listed. Values without a mark were called inactive. The source made the active and inactive calls. The call rests on the fitted dose curve; in most records, active means well fitted cell-killing curve with a large enough effect; inconclusive means small, poorly fitted or top-dose-only effect, or effect the other way; inactive means no such curve, though single readings can be large or run the other way.

Test: Viability qHTS for spleen associated tyrosine kinase inhibitor (SYKi) naive MV4-11 cells (AID 1963823); further: nearly all actives have a fitted effect of over 40% in size
Details: MV4-11 AML viability, CellTiter-Glo luminescence, 72 h; series mostly up to 45 µM; viability (% of control): at the top concentration
Method in brief: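 Compounds were dispensed acoustically onto plates, MV4-11 cells (SYKi-naive) added at 500 per well, and plates incubated 72 hr at 37 C. CellTiter-Glo was added and luminescence measured after 10 min.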
Potency means the concentration at half of the fitted maximal effect.

Structure (SMILES) | Potency | viability (% of control)
COc1ccc(CNc2nc(N(CCO)CCO)nc3c2ncn3C(C)C)cc1 | 4.11 µM (active) | –
Cc1cc(O)cc2c1[C@]1(C)CC[C@H]3C(C)(C)CCC[C@]3(C)[C@H]1C2 | – | 65.3% [at 4.97 µM]
OCCn1cc(-c2ccc3c(c2)CC/C3=N\O)c(-c2ccncc2)n1 | 16.4 µM (active) | –
NC(=O)/C(=C/n1cnc(-c2cc(C(F)(F)F)cc(C(F)(F)F)c2)n1)c1cncnc1 | 0.132 µM (active) | –
Cc1[nH]c(/C=C2\C(=O)Nc3ccc(S(=O)(=O)N(C)c4cccc(Cl)c4)cc32)c(C)c1C(=O)N1CCN(C)CC1 | 1.3 µM (active) and 1.32 µM (active) | –

Test: Viability qHTS for spleen associated tyrosine kinase inhibitor (SYKi) drug resistant MV4-11 cells (AID 1963824); further: nearly all actives have a fitted effect of over 35% in size
Details: SYKi-resistant MV4-11 viability, CellTiter-Glo, 72 h; series mostly up to 45 µM; viability, % of control: at the top concentration
Method in brief: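 SYK-inhibitor-resistant MV4-11 AML cells were seeded at 500 per well onto compound and cultured 72 hours (37 °C, 5% CO2). CellTiter-Glo was then added, and after 10 min at room temperature, luminescence gave viability.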

Structure (SMILES) | viability, % of control | Potency
CC(O)C(=O)O (stereo not given) | 86.2% | –
CC(C)(C(=O)O)c1ccc(C(O)CCCN2CCC(C(O)(c3ccccc3)c3ccccc3)CC2)cc1 (stereo not given) | – | inactive
O=C1NC(=O)/C(=C/c2ccc3nccc(-c4ccncc4)c3c2)S1 | – | 820 nM (active) and 525 nM (active)
OCCN1CCN(CCCN2c3ccccc3Sc3ccc(Cl)cc32)CC1 | – | 8.41 µM (active)
O=S(=O)(NCCNC/C=C/c1ccc(Br)cc1)c1cccc2cnccc12 | – | 9.2 µM (active) and 11.8 µM (active)
CC[C@@]1(O)C(=O)OCc2c1cc1n(c2=O)Cc2c-1nc1ccccc1c2/C=N/OC(C)(C)C | – | 0.006 µM (active)
C[C@@H](Oc1cc(C(=O)Nc2ccc(C(=O)N3CCN(C)CC3)cc2)nnc1N)c1c(Cl)ccc(F)c1Cl | – | 2.63 µM (active)
CC(C)C[C@H](NC(=O)[C@H](Cc1ccccc1)NC(=O)OCc1ccccc1)C(=O)C=O | – | 20.9 µM (active)
CN(C)CCOc1ccc(-c2nc(-c3ccc4c(c3)CC/C4=N\O)c(-c3ccncc3)[nH]2)cc1 | – | 5.9 µM (active)
COc1cccc2c1C(=O)c1c(O)c3c(c(O)c1C2=O)C[C@@](O)(C(=O)CO)C[C@@H]3O[C@H]1C[C@H](N)[C@H](O)[C@H](C)O1 | – | 0.299 µM (active)
CCCCCCCCCCCCCCCC[N+](C)(C)CC | – | 0.668 µM (active)
CCCCC(CC)CNC(=O)CC(C)OC(=O)CCC(=O)O (stereo not given) | 88.7% | –
O=C1OC(COc2ccccc2[N+](=O)[O-])CC1Cc1ccccc1 (stereo not given) | – | 13.2 µM (active)
CN(C)C(N)=NC(=N)N | 82.3% | –
COc1cc(C(N)=O)ccc1NC(=O)[C@@H]1N[C@@H](CC(C)(C)C)[C@@]2(C(=O)Nc3cc(Cl)ccc32)[C@H]1c1cccc(Cl)c1F | – | 4.68 µM (active)
CC(=O)O/N=C1\C(=O)N(Cc2cc(Cl)ccc2Cl)c2ccc(Cl)cc21 | – | 8.33 µM (active)
CCOC(=O)[C@H](CCc1ccccc1)N[C@@H](C)C(=O)N1[C@H](C(=O)O)C[C@@H]2CCC[C@@H]21 | 87.5% | –
CSc1ccc2c(c1)N(CCC1CCCCN1C)c1ccccc1S2 (stereo not given) | – | 13.3 µM (active)
NC(=O)NNc1ccccc1 | 92.6% | –
CN(C)c1cc(NC(=O)CNC(C)(C)C)c(O)c2c1C[C@H]1C[C@H]3[C@H](N(C)C)C(=O)C(C(N)=O)=C(O)[C@]3(O)C(=O)C1=C2O | 76.2% | –
CCC1(c2cnc[nH]2)Cc2ccccc2C1 | 87.3% | –
CC(=O)Oc1cccc(O)c1 | 79.7% | –
Nc1ccc(C(=O)NCC(=O)O)cc1 | 78.1% | –
C[C@]12CC[C@@H]3c4ccc(O)cc4CC[C@H]3[C@@H]1CC[C@@H]2OC(=O)CCC1CCCC1 | 8.36% | –
Cc1cc2c(C(C)C)c(O)c(O)c(C=O)c2c(O)c1-c1c(C)cc2c(C(C)C)c(O)c(O)c(C=O)c2c1O | – | 4.68 µM (active)
Cc1cc(OCCCc2c3n(c4c(-c5c(C)nn(C)c5C)c(Cl)ccc24)[C@H](C)CN(c2cn(C)c4ccc(C(=O)O)cc24)C3=O)cc(C)c1Cl | – | 0.662 µM (active)
O=C(/C=C/c1ccc(/C=C/C(=O)Nc2ccc(C3=NCCN3)cc2)cc1)Nc1ccc(C2=NCCN2)cc1 | 91.6% [at 4.97 µM] | –
O=C1[C@H](CC[C@H](O)c2ccc(F)cc2)[C@@H](c2ccc(O)cc2)N1c1ccc(F)cc1 | – | 14.6 µM (active) and 20.9 µM (active)
c1cn2cc(-c3ccc4cn[nH]c4c3)nc(Nc3ccc(N4CCOCC4)cc3)c2n1 | – | 820 nM (active) and 1.32 µM (active)
C[C@@H]1C[C@H]2[C@@H]3C[C@H](F)C4=CC(=O)C=C[C@]4(C)[C@@]3(F)[C@@H](O)C[C@]2(C)[C@@]1(O)C(=O)CO | – | 2.11 µM (active)
